{
  "source": "PubChem BioAssay (Tox21)",
  "note": "Inconclusive results are not listed. Unmarked numbers belong to inactive results. Active and inactive are the calls of the source. The call rests on the fitted dose curve; in most records, active means well fitted activation curve with a large enough effect in the repeat runs; inconclusive means weak or mixed curves; inactive means no such curve, though single readings can be large or run the other way. On the % scale 0 is the no-effect control and ±100 the full control effect; potency means the concentration at half of the fitted maximal effect.",
  "data": [
    {"assay": "qHTS assay for small molecules that induce genotoxicity in human embryonic kidney cells expressing luciferase-tagged ATAD5 (AID 651632); further: nearly all actives have a fitted effect of over 15% in size", "settings": "HEK293T ATAD5-luciferase induction, 16 h; series mostly up to 83.3 µM; activation: at the top concentration", "summary_of_the_method": "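Test compounds were delivered by pin tool onto HEK293T reporter cells (2,000/well) expressing ATAD5 fused to luciferase. After 16 hr at 37C, 5% CO2, Amplite was added for 30 min at room temperature and luminescence was measured.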", "values": [
      {"smiles": "O=CCCc1ccccc1", "activation": "-0.638%"},
      {"smiles": "CC1=C2[C@H](/C=C(\\C)C(=O)O)CC[C@@H](C)[C@H]2CC1", "activation": "-4.77% [at 95.3 µM]"},
      {"smiles": "Oc1ccccc1F", "activation": "2.5%"},
      {"smiles": "CCOc1ccc(NC(N)=O)cc1", "activation": "1.95%"},
      {"smiles": "COc1ccc2nc(NC(=O)Nc3ccccc3)sc2c1", "Potency": "0.75 µM (active)"},
      {"smiles": "CCC/C=C/CO", "activation": "-0.724%"},
      {"smiles": "CN1C(=O)CC(c2ccccc2)C1=O", "note": "(stereo not given)", "activation": "-1.05%"},
      {"smiles": "Cc1ccc(C(C)C)cc1O", "activation": "2.04%"},
      {"smiles": "Cc1c[nH]c(=S)[nH]c1=O", "activation": "2.39%"},
      {"smiles": "CC1=NN(c2cc(Cl)c(S(=O)(=O)O)cc2Cl)C(=O)C1N=Nc1ccc(S(=O)(=O)O)cc1", "note": "(stereo not given)", "activation": "-0.562%"},
      {"smiles": "CCOc1ccc(OCC)c(Cl)c1", "activation": "1.14%"},
      {"smiles": "Cc1ccc([N+](=O)[O-])c(N)c1", "activation": "3.59%"},
      {"smiles": "CCCCN1C[C@H](O)[C@@H](O)[C@H](O)[C@H]1CO", "activation": "2.46%"},
      {"smiles": "CN1CCN(C2=Nc3ccccc3Oc3ccc(Cl)cc32)CC1", "activation": "-3.91% [at 39.1 µM]"},
      {"smiles": "CC(C)O", "Potency": "inactive"},
      {"smiles": "CN1[C@@H]2CC[C@H]1CC(OC(=O)c1c[nH]c3ccccc13)C2", "note": "(stereo not given in full)", "activation": "-6.62%"},
      {"smiles": "CN1CCC[C@@H]1Cc1c[nH]c2ccc(CCS(=O)(=O)c3ccccc3)cc12", "activation": "-2.13%"},
      {"smiles": "CC1CN(c2ccccc2)NC1=O", "note": "(stereo not given)", "activation": "4.85%"},
      {"smiles": "CC(C)=CCCC(C)CCOC=O", "note": "(stereo not given)", "activation": "-9.84%"},
      {"smiles": "CCOC(=O)CS", "activation": "3.84% [at 95.3 µM]"},
      {"smiles": "Cc1cc2c(s1)Nc1ccccc1N=C2N1CCN(C)CC1", "activation": "2.07%"},
      {"smiles": "O=C1CCCCC1C1CCCCC1", "note": "(stereo not given)", "activation": "-0.233%"},
      {"smiles": "CCC(=O)c1ccc2c(c1)N(CCCN(C)C)c1ccccc1S2", "activation": "-2.16%"},
      {"smiles": "CN(C)CCOc1ccccc1Cc1ccccc1", "activation": "-4.27%"},
      {"smiles": "CCOc1ccc(NS(=O)(=O)c2ccc(N)cc2)nn1", "activation": "3.01%"},
      {"smiles": "Cn1cnc2c(F)c(Nc3ccc(Br)cc3Cl)c(C(=O)NOCCO)cc21", "activation": "0.844%"},
      {"smiles": "CCCCCCCCCCCCCCCCOP(=O)([O-])OCC[N+](C)(C)C", "activation": "-3.64%"},
      {"smiles": "CCN(CCCc1ccccc1)CCCc1ccccc1", "activation": "-4.1% [at 39.1 µM]"},
      {"smiles": "CCCCCCCCCCCCOCCOS(=O)(=O)O", "activation": "4.06%"},
      {"smiles": "CCNCCO", "activation": "1.62%"},
      {"smiles": "O=C(CC(=O)C(F)(F)F)c1ccccc1", "activation": "-11.1% [at 95.3 µM]"},
      {"smiles": "CCCCCCCOC(=O)CCC", "activation": "-2.89%"},
      {"smiles": "O=[N+]([O-])c1nccn1CO[C@@H](CO)[C@H](O)CO", "activation": "4.54%"},
      {"smiles": "CCCCNc1ccc(C(=O)OCCN(CC)CC)cc1", "activation": "2.83%"},
      {"smiles": "C[C@@H]1CN(c2c(F)c(F)c3c(=O)c(C(=O)O)cn(C4CC4)c3c2F)C[C@H](C)N1", "activation": "0.728%"}
    ]}
  ]
}
